The text below walks through data of PubChem BioAssay (Tox21).

Assay [1] is described as follows: A CellTox Green Cytotoxicity Assay to monitor cytotoxicity in HEK293 cells - 40 hour (AID 1224871). Note: nearly all actives have a fitted effect of over 45% in size. Note: potency is the fitted concentration of half-maximal effect. Put shortly:
(§1)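 Fluorescence from a DNA-binding dye excluded by viable cells was measured repeatedly in the same HEK293 wells (600 cells/well) during continuous compound exposure at 37 C. Each assay gives one read point: 0, 8, 16, 24, 32 or 40 h.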

Assay [2] in a line: qHTS RealTime-Glo MT Cell Viability Assay in HEK293 cells - 16 hour (AID 1224872). For activity change, negative = cytotoxicity: top concentration of the series differs between compounds. Note: nearly all actives have a fitted effect of over 50% in size. Note: potency is the fitted concentration of half-maximal effect. Put shortly:
(§2)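 HEK293 cells seeded with NanoLuc/prosubstrate reagent, rested 5 h at 37 C, then dosed and kept at 37 C up to 40 h. Nonlytic real-time luminescence from viable cells read at 0, 8, 16, 24, 32 and 40 h.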

Assay [3] can be described thus: qHTS RealTime-Glo MT Cell Viability Assay in HEK293 cells - 40 hour (AID 1224874). Note: nearly all actives have a fitted effect of over 50% in size. Particulars: RealTime-Glo luminescence; max response: active compounds read low. The method in brief: (§3)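 Luminescence, which tracks viable cell number through reduction of the prosubstrate to a NanoLuc substrate, was read over continuous 37 C culture. Cells (600/well) were premixed with reagent and rested 5 h before 23 nL of compound in DMSO was pinned.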

The nature of assay [4]: A CellTox Green Cytotoxicity Assay to monitor cytotoxicity in HEK293 cells - 24 hour (AID 1224875). For activity change: series mostly up to about 77 µM. Note: nearly all actives have a fitted effect of over 45% in size. Note: potency is the fitted concentration of half-maximal effect. Put shortly: as §1
A short description of assay [5]: A CellTox Green Cytotoxicity Assay to monitor cytotoxicity in HepG2 cells - 16 hour (AID 1224876). Note: nearly all actives have a fitted effect of over 45% in size. Note: potency is the fitted concentration of half-maximal effect. The method in brief:
(§4)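 Real-time cytotoxicity: fluorescence of a cell-impermeant cyanine dye binding DNA of dead HepG2 cells, measured repeatedly (0–40 h) during compound exposure at 37 C. Cells seeded 600/well with reagent, dosed after 5 h.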

The nature of assay [6]: qHTS RealTime-Glo MT Cell Viability Assay in HepG2 cells - 32 hour (AID 1224877). Note: nearly all actives have a fitted effect of over 55% in size. Note: potency is the fitted concentration of half-maximal effect. Put shortly:
(§5)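 HepG2 cells (600/well) were dispensed with RealTime-Glo reagents, incubated 5 h at 37 °C, then treated with compounds in DMSO for up to 40 h. Nonlytic NanoLuc luminescence reflecting viable cells was read at each stated time point.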
For orientation: Quantitative high-throughput screening tests each substance at several concentrations.

A short description of assay [7]: A CellTox Green Cytotoxicity Assay to monitor cytotoxicity in HepG2 cells - 24 hour (AID 1224878). Note: nearly all actives have a fitted effect of over 45% in size. Note: potency is the fitted concentration of half-maximal effect. Put shortly:
as §4

Assay [8] is described as follows: A CellTox Green Cytotoxicity Assay to monitor cytotoxicity in HepG2 cells - 40 hour (AID 1224879). Note: nearly all actives have a fitted effect of over 40% in size. Note: potency is the fitted concentration of half-maximal effect. The method in brief: as §4
Assay [9] is described as follows: qHTS RealTime-Glo MT Cell Viability Assay in HEK293 cells - 0 hour (AID 1224880). The method in brief: as §3
A short description of assay [10]: A CellTox Green Cytotoxicity Assay to monitor cytotoxicity in HEK293 cells - 32 hour (AID 1224881). Note: nearly all actives have a fitted effect of over 40% in size. Note: potency is the fitted concentration of half-maximal effect. The method in brief: as §1
The nature of assay [11]: A CellTox Green Cytotoxicity Assay to monitor cytotoxicity in HepG2 cells - 0 hour (AID 1224882). Note: nearly all actives have a fitted effect of over 35% in size. Put shortly: as §4
Assay [12] in a line: A CellTox Green Cytotoxicity Assay to monitor cytotoxicity in HepG2 cells - 32 hour (AID 1224883). Note: nearly all actives have a fitted effect of over 50% in size. Note: potency is the fitted concentration of half-maximal effect. The method in brief: as §4
Assay [13] is described as follows: A CellTox Green Cytotoxicity Assay to monitor cytotoxicity in HEK293 cells - 8 hour (AID 1224884). Note: nearly all actives have a fitted effect of over 35% in size. Note: potency is the fitted concentration of half-maximal effect. Put shortly: as §1
A short description of assay [14]: qHTS RealTime-Glo MT Cell Viability Assay in HepG2 cells - 16 hour (AID 1224885). Note: nearly all actives have a fitted effect of over 50% in size. Note: potency is the fitted concentration of half-maximal effect. Put shortly: as §5
Assay [15] is described as follows: qHTS RealTime-Glo MT Cell Viability Assay in HEK293 cells - 24 hour (AID 1224886). For activity change, negative = cytotoxicity: top concentration of the series differs between compounds. Note: nearly all actives have a fitted effect of over 50% in size. Note: potency is the fitted concentration of half-maximal effect. The method in brief: as §2
The nature of assay [16]: qHTS RealTime-Glo MT Cell Viability Assay in HEK293 cells - 8 hour (AID 1224887). For activity change, negative = cytotoxicity: top concentration of the series differs between compounds. Note: nearly all actives have a fitted effect of over 50% in size. Note: potency is the fitted concentration of half-maximal effect. The method in brief:
as §3

Assay [17] can be described thus: A CellTox Green Cytotoxicity Assay to monitor cytotoxicity in HEK293 cells - 16 hour (AID 1224888). Note: nearly all actives have a fitted effect of over 35% in size. Note: potency is the fitted concentration of half-maximal effect. Put shortly: as §1
A short description of assay [18]: qHTS RealTime-Glo MT Cell Viability Assay in HepG2 cells - 0 hour (AID 1224889). Note: nearly all actives have a fitted effect of over 50% in size. Put shortly: as §5
The nature of assay [19]: A CellTox Green Cytotoxicity Assay to monitor cytotoxicity in HepG2 cells - 8 hour (AID 1224890). Note: nearly all actives have a fitted effect of over 45% in size. Note: potency is the fitted concentration of half-maximal effect. The method in brief: as §4
Assay [20] can be described thus: qHTS RealTime-Glo MT Cell Viability Assay in HepG2 cells - 8 hour (AID 1224873). Note: nearly all actives have a fitted effect of over 55% in size. Note: potency is the fitted concentration of half-maximal effect. The method in brief:
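HepG2 cells (600/well) mixed with RealTime-Glo MT reagent, settled 5 h at 37 C/5% CO2 before compound addition. Nonlytic NanoLuc luminescence from viable-cell prosubstrate reduction read repeatedly during 40 h treatment at 37 C.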

Each structure is given as a SMILES string. Values without a mark were called inactive. Inconclusive results are not listed. Calls of active or inactive are those of the source. Calls come from the whole dose curve; as a rule, active = well fitted curve in the direction sought with a large enough effect in the repeat runs; inconclusive = weak or mixed curves; inactive = no such curve, though single readings can be large; an effect the other way counts as inactive or inconclusive.
% is set by controls: 0 for no effect and ±100 for the full control effect.

As to `Cc1cc(C(C)(C)C)cc(C)c1CC1=NCCN1`, the Potency entry in assay [1], in assay [2], in assay [4], in assay [5], in [6] and in [7] was “inactive” throughout. In addition, the Potency entry in assay [8], in assay [9], in [10], in assay [11], in assay [12] and in [13] was “inactive” throughout. The Potency result in assay [14], in assay [15], in [16], in assay [17], in [18] and in assay [19] was “inactive” each time. Moreover, the max response in [3] was -8.22%.
`Cc1nc(-c2ccc(Cl)cc2)oc1COC(C)(C)C(=O)O`: the Potency entry in assay [1], in [2], in [20], in assay [4], in assay [5] and in assay [6] was “inactive” in each case. The Potency result in [7], in assay [8], in assay [9], in [10], in assay [11] and in assay [12] was “inactive” throughout. For the same compound, the Potency entry in assay [13], in assay [14], in assay [15], in assay [16], in [17] and in assay [18] was “inactive” each time. In assay [19], the Potency entry is “inactive”.
Turning to `FC(F)(F)c1cccc(Cl)c1`, the Potency result in assay [1], in [2], in assay [20], in [4], in [5] and in assay [6] was “inactive” in each case. In addition, the Potency result in assay [7], in [8], in assay [9], in assay [10], in assay [11] and in assay [12] was “inactive” throughout. Besides, the Potency result in assay [13], in [14], in assay [15], in assay [16], in assay [17] and in assay [18] was “inactive” throughout. For the same compound, in assay [19], the Potency entry is “inactive”.
Regarding `CC(=O)c1ccc(C(C)=O)cc1`, the Potency entry in assay [1], in assay [2], in [20], in [4], in [6] and in [7] was “inactive” throughout. The Potency result in assay [8], in assay [9], in [10], in assay [11], in assay [12] and in assay [13] was “inactive” throughout. In addition, the Potency entry in [14], in [15], in assay [16], in assay [17], in [18] and in assay [19] was “inactive” in each case.
On to `CN(C)Cc1ccccc1O`, for which the Potency entry in [1], in [2], in [20], in assay [4], in assay [5] and in assay [6] was “inactive” throughout. Besides, the Potency result in assay [7], in [8], in [9], in [11], in assay [12] and in assay [13] was “inactive” throughout. The Potency entry in assay [14], in [15], in [16], in assay [17], in assay [18] and in assay [19] was “inactive” in each case.
Take `O=[N+]([O-])c1cccc(C(F)(F)F)c1`: the Potency entry in [1], in assay [2], in [4], in assay [5], in [6] and in assay [7] was “inactive” in each case. The Potency result in assay [8], in assay [9], in assay [10], in [11], in [12] and in assay [13] was “inactive” in each case. Further, the Potency entry in [14], in [15], in assay [16], in assay [17], in [18] and in [19] was “inactive” each time. The max response in assay [3] was 7.87%.
For `Fc1ccc(C(c2ccc(F)cc2)N2CCNCC2)cc1`, the Potency entry in assay [1], in assay [2], in assay [20], in [4], in assay [6] and in assay [10] was “inactive” each time. For the same compound, the Potency entry in assay [11], in assay [13], in assay [14], in [15], in assay [16] and in [17] was “inactive” in each case. For the same compound, the Potency result in [18] and in assay [19] was “inactive” throughout.
For `CCC(CC)C(C)CCOC(C)=O` (stereo not drawn), the Potency result in [1], in assay [2], in assay [20], in assay [4], in [5] and in assay [6] was “inactive” in each case. The Potency entry in [7], in [8], in assay [9], in assay [10], in assay [11] and in assay [12] was “inactive” throughout. The Potency entry in assay [13], in [14], in assay [15], in [16], in [17] and in assay [18] was “inactive” each time. The Potency entry in [19] was “inactive”.
As for `CCCCC(CC)CN1CN(CC(CC)CCCC)CC(C)(N)C1` (stereo not drawn), the Potency in assay [1] was 10.7 µM (active); in assay [2], 9.52 µM (active); in assay [20] it was 19 µM (active); in [4], 10.7 µM (active); in assay [5] it was 19 µM (active); in assay [6], 16.9 µM (active). For the same compound, the Potency in [7] is 19 µM (active); in [8], 19 µM (active); in [10], 10.7 µM (active); in assay [12] it was 19 µM (active); in assay [13], 15.1 µM (active); in assay [14], 19 µM (active). Moreover, the Potency in assay [15] was 8.49 µM (active); in [16] it was 10.7 µM (active); in assay [17], 13.4 µM (active); in [19], 21.3 µM (active). The Potency entry in assay [11] is “inactive”.
As for `COc1cc2nc(N3CCN(C(=O)c4ccco4)CC3)nc(N)c2cc1OC`, the cytotoxicity increase in assay [1] was 63.2% [at 15.8 µM]; in [5], 29.2% [at 15.8 µM]; in assay [10], 43.4% [at 15.8 µM]; in assay [13], -2.23% [at 15.8 µM]. For the same compound, the activity change, negative = cytotoxicity was -20% [at 15.8 µM] in [2]; 4.25% [at 15.8 µM] in [9]; -15.4% [at 15.8 µM] in assay [15]; -21.9% [at 15.8 µM] in assay [16]; 8.34% [at 15.8 µM] in assay [18]. The viability change, negative = cytotoxic in assay [20] was -0.626% [at 15.8 µM]. The activity change in [4] was 21% [at 15.8 µM, active compounds read high]; in assay [17] it was 1.13% [at 15.8 µM, active compounds read high]. In addition, the Potency in assay [7] is 7.37 µM (active); in [8], 10.4 µM (active); in assay [12], 10.4 µM (active). In addition, in assay [14], the activity change, negative = cytotoxic was -15.2% [at 15.8 µM].
